Measurements from PMC7862700, “An all-to-all approach to the identification of sequence-specific readers for epigenetic DNA modifications on cytosine”.

Biological target: T1, ETS2 (Homo sapiens, UniProt P15036 1-469)
T1 sequence: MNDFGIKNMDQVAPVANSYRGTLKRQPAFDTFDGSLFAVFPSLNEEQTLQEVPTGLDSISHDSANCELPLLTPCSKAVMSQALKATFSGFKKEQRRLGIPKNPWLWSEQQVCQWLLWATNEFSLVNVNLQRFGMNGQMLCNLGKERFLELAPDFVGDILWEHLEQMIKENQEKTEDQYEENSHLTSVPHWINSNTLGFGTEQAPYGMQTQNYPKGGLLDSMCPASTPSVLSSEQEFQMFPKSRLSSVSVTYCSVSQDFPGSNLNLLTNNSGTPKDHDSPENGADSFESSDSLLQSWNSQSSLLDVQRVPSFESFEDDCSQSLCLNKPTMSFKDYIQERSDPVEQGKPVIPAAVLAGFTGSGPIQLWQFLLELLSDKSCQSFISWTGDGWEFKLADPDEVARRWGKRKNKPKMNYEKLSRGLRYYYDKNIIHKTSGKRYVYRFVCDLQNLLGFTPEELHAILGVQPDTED
Test: DAPPL (digital affinity profiling via proximity ligation, sequencing); 10 mM Tris-HCl pH 7.5, 50 mM NaCl, 1 mM DTT, 4% glycerol, room temperature, 30 min; GST-TFs on glutathione beads, 16-mer random dsDNA library, 0.1% formaldehyde crosslink after washing; high values mean tight binding
Details: protein: recombinant; tags: N-terminal GST; dsDNA, one strand shown
In short: (§1)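 Binding signal is defined as a hexamer's read frequency for one factor over its frequency for the tag-only sample. To obtain reads, GST-fused human transcription factors were expressed in yeast, captured on glutathione beads, barcoded with DNA and pooled with that sample. Pools met 200 nmole of a 16-mer random double-stranded DNA library in Tris/NaCl/DTT/glycerol buffer for 30 min at room temperature before washing, 0.1% formaldehyde crosslinking, proximity ligation (BsaI/T4 ligase, 1 h, 37 °C), PCR and Illumina NextSeq500 sequencing.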

| Sequence | binding signal |
| --- | --- |
| TTGGTC | 1.1 fold enrichment (6-mer frequency, TF over GST control) |
| TTGCCG | 1.12 fold enrichment (6-mer frequency, TF over GST control) |
| TGGTCA | 1.13 fold enrichment (6-mer frequency, TF over GST control) |
| AGCAAC | 1.11 fold enrichment (6-mer frequency, TF over GST control) |
| AAAGCG | 1.04 fold enrichment (6-mer frequency, TF over GST control) |
| GGGTTC | 1.07 fold enrichment (6-mer frequency, TF over GST control) |
| CATACG | 1.01 fold enrichment (6-mer frequency, TF over GST control) |
| ATGCCG | 1.08 fold enrichment (6-mer frequency, TF over GST control) |
| CCACCT | 1.1 fold enrichment (6-mer frequency, TF over GST control) |
| CGCCCG | 1.09 fold enrichment (6-mer frequency, TF over GST control) |
| TCAACA | 1.07 fold enrichment (6-mer frequency, TF over GST control) |
| ACCACA | 1.06 fold enrichment (6-mer frequency, TF over GST control) |
| GTCCCA | 1.05 fold enrichment (6-mer frequency, TF over GST control) |
| TGGTGC | 1.01 fold enrichment (6-mer frequency, TF over GST control) |
| ACATGG | 1.14 fold enrichment (6-mer frequency, TF over GST control) |
| GTCTTG | 1 fold enrichment (6-mer frequency, TF over GST control) |
| ATGGTG | 1.14 fold enrichment (6-mer frequency, TF over GST control) |
| ACCACC | 1.15 fold enrichment (6-mer frequency, TF over GST control) |
| TGCCAA | 1.12 fold enrichment (6-mer frequency, TF over GST control) |
| GCTGCC | 1.08 fold enrichment (6-mer frequency, TF over GST control) |
| CCGCTG | 1.06 fold enrichment (6-mer frequency, TF over GST control) |
| ACGTTG | 1.07 fold enrichment (6-mer frequency, TF over GST control) |
| CCATGC | 1.03 fold enrichment (6-mer frequency, TF over GST control) |
| AAGGGT | 1.07 fold enrichment (6-mer frequency, TF over GST control) |
| GTCTAC | 1.13 fold enrichment (6-mer frequency, TF over GST control) |
| CATCGC | 1.14 fold enrichment (6-mer frequency, TF over GST control) |
| AAGGCA | 1.08 fold enrichment (6-mer frequency, TF over GST control) |
| GGTTTT | 1.1 fold enrichment (6-mer frequency, TF over GST control) |

Biological target: T2, SPDEF (Homo sapiens, UniProt O95238 1-335)
T2 sequence: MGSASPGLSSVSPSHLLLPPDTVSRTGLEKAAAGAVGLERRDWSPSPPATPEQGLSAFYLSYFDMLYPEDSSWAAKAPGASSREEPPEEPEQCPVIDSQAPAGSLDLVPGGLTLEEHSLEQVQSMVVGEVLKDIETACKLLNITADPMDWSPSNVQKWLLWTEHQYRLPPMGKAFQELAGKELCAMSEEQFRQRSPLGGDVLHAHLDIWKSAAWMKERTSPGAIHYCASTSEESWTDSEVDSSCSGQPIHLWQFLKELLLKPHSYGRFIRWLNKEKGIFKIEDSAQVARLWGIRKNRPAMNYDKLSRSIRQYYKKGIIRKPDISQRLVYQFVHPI
Test: as above
Details: protein: recombinant; tags: N-terminal GST; dsDNA, one strand shown
In short: as §1

| Sequence | binding signal |
| --- | --- |
| TGGACC | 1.05 fold enrichment (6-mer frequency, TF over GST control) |
| TGCTGC | 1.05 fold enrichment (6-mer frequency, TF over GST control) |
| CCACAC | 1.13 fold enrichment (6-mer frequency, TF over GST control) |
| CGGCCT | 1.12 fold enrichment (6-mer frequency, TF over GST control) |
| GCCCAC | 1.06 fold enrichment (6-mer frequency, TF over GST control) |
| TTGGTC | 1.06 fold enrichment (6-mer frequency, TF over GST control) |
| TTGCCG | 1.13 fold enrichment (6-mer frequency, TF over GST control) |
| AGCAAC | 1.08 fold enrichment (6-mer frequency, TF over GST control) |
| AAAGCG | 1.03 fold enrichment (6-mer frequency, TF over GST control) |
| GGGTTC | 1.14 fold enrichment (6-mer frequency, TF over GST control) |
| CATACG | 1.1 fold enrichment (6-mer frequency, TF over GST control) |
| ATGCCG | 1.13 fold enrichment (6-mer frequency, TF over GST control) |
| CCACCT | 1.19 fold enrichment (6-mer frequency, TF over GST control) |
| CGCCCG | 1.1 fold enrichment (6-mer frequency, TF over GST control) |
| TCAACA | 1.07 fold enrichment (6-mer frequency, TF over GST control) |
| TGGTGC | 1.19 fold enrichment (6-mer frequency, TF over GST control) |
| GTCTTG | 1.05 fold enrichment (6-mer frequency, TF over GST control) |
| ATGGTG | 1.14 fold enrichment (6-mer frequency, TF over GST control) |
| ACCACC | 1.17 fold enrichment (6-mer frequency, TF over GST control) |
| TGCCAA | 1.08 fold enrichment (6-mer frequency, TF over GST control) |
| GCTGCC | 1.09 fold enrichment (6-mer frequency, TF over GST control) |
| GCCCCA | 1.03 fold enrichment (6-mer frequency, TF over GST control) |
| CCGCTG | 1.01 fold enrichment (6-mer frequency, TF over GST control) |
| ACGTTG | 1.17 fold enrichment (6-mer frequency, TF over GST control) |
| CCATGC | 1.06 fold enrichment (6-mer frequency, TF over GST control) |
| GTTGAT | 1.07 fold enrichment (6-mer frequency, TF over GST control) |
| GTCTAC | 1.11 fold enrichment (6-mer frequency, TF over GST control) |
| GGTTTT | 1.07 fold enrichment (6-mer frequency, TF over GST control) |
